According to the supplement of paper PMC10127200:
Where a name gives a salt, the structure may show the parent alone.

Assays:
Assay in all cases: Euclidean distance of Cell Painting phenotypic profile (signed KS, 77 features) to DMSO centroid (dimensionless distance); 5 or 10 uM (library dependent); higher = stronger phenotypic change vs DMSO (phenoactivity)
Conditions in all cases: 48 h
786-O = test system: 786-O
In short: (§1)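 Five cancer lines, together with a healthy fibroblast line, received library compounds for 48 h at a library-dependent 10 or 5 uM and 0.1% DMSO final. Harmony then derived 77 features from confocal 20X images (9 fields/well) of the stained cells, scoring each as a signed Kolmogorov-Smirnov statistic against same-plate vehicle wells. After plate-position correction, correlation weighting and replicate averaging at the top dose, phenoactivity was taken as each profile's Euclidean distance to the median vehicle profile.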

A549 = test system: A549
In short: as §1

DU145 = test system: DU145
In short: as §1

FB = test system: FB
In short: as §1

HEPG2 = test system: HEPG2
In short: as §1

OVCAR4 = test system: OVCAR4
In short: as §1

## Cc1ccc(-c2cc(C(F)(F)F)nn2-c2ccc(S(N)(=O)=O)cc2)cc1 [Celecoxib]
786-O
  Euclidean distance: 1.6
A549
  Euclidean distance: 1.23
DU145
  Euclidean distance: 1.67
FB
  Euclidean distance: 1.09
HEPG2
  Euclidean distance: 1.08
OVCAR4
  Euclidean distance: 1.37

## COC1=C(OC)C(=O)C(CCCCCCCCCCO)=C(C)C1=O [Idebenone]
786-O
  Euclidean distance: 1.45
A549
  Euclidean distance: 0.641
DU145
  Euclidean distance: 0.677
FB
  Euclidean distance: 1.22
HEPG2
  Euclidean distance: 1.05
OVCAR4
  Euclidean distance: 0.744

## Cn1nnnc1SCC1=C(C(=O)O)N2C(=O)[C@@H](NC(=O)[C@H](OC=O)c3ccccc3)[C@H]2SC1 [Cefamandole nafate]
786-O
  Euclidean distance: 1.06
A549
  Euclidean distance: 0.559
DU145
  Euclidean distance: 1.12
FB
  Euclidean distance: 0.954
HEPG2
  Euclidean distance: 0.484
OVCAR4
  Euclidean distance: 0.965

## C=C(CC)C(=O)c1ccc(OCC(=O)O)c(Cl)c1Cl [Ethacrynic Acid]
786-O
  Euclidean distance: 1.19
A549
  Euclidean distance: 1.01
DU145
  Euclidean distance: 1.03
FB
  Euclidean distance: 1.17
HEPG2
  Euclidean distance: 1.05
OVCAR4
  Euclidean distance: 1.14

## C[C@@H](O)[C@H]1C(=O)N2C(C(=O)O)=C([C@H]3CCCO3)S[C@H]12 [Faropenem Sodium]
786-O
  Euclidean distance: 1.24
A549
  Euclidean distance: 0.485
DU145
  Euclidean distance: 1
FB
  Euclidean distance: 0.587
HEPG2
  Euclidean distance: 0.554
OVCAR4
  Euclidean distance: 0.718

## O=C(O)c1cc(O)c2c(c1)[C@@H]([C@H]1c3cc(C(=O)O)cc(O)c3C(=O)c3c(O[C@@H]4O[C@H](CO)[C@@H](O)[C@H](O)[C@H]4O)cccc31)c1cccc(O[C@@H]3O[C@H](CO)[C@@H](O)[C@H](O)[C@H]3O)c1C2=O [Sennoside B]
786-O
  Euclidean distance: 1.31
A549
  Euclidean distance: 0.866
DU145
  Euclidean distance: 0.808
FB
  Euclidean distance: 0.988
HEPG2
  Euclidean distance: 0.382
OVCAR4
  Euclidean distance: 0.952

## CCC[C@H](N[C@H]1CCc2cc(F)cc(F)c2C1)C(=O)Nc1cn(C(C)(C)CNCC(C)(C)C)cn1
786-O
  Euclidean distance: 1.07
A549
  Euclidean distance: 1.25
DU145
  Euclidean distance: 0.825
FB
  Euclidean distance: 0.705
HEPG2
  Euclidean distance: 1.07
OVCAR4
  Euclidean distance: 2.26

## COc1ccc(C2CNC(=O)C2)cc1OC1CCCC1 (centres undefined) [Rolipram]
786-O
  Euclidean distance: 1.65
A549
  Euclidean distance: 1.51
DU145
  Euclidean distance: 0.853
FB
  Euclidean distance: 0.861
HEPG2
  Euclidean distance: 1.13
OVCAR4
  Euclidean distance: 1.44

## O=C1C(O)=C([C@H]2CC[C@H](c3ccc(Cl)cc3)CC2)C(=O)c2ccccc21 [Atovaquone]
786-O
  Euclidean distance: 1.3
A549
  Euclidean distance: 0.846
DU145
  Euclidean distance: 1.08
FB
  Euclidean distance: 1.41
HEPG2
  Euclidean distance: 0.566
OVCAR4
  Euclidean distance: 1.08

## CC(C)c1c(C(=O)Nc2ccccc2)c(-c2ccccc2)c(-c2ccc(F)cc2)n1CC[C@@H](O)C[C@@H](O)CC(=O)O [atorvastatin]
786-O
  Euclidean distance: 1.57
A549
  Euclidean distance: 1.35
DU145
  Euclidean distance: 3.44
FB
  Euclidean distance: 3.29
HEPG2
  Euclidean distance: 0.836
OVCAR4
  Euclidean distance: 1.24

## Oc1ccc(Nc2nc(-c3ccc(Cl)cc3)cs2)cc1
786-O
  Euclidean distance: 1.72
A549
  Euclidean distance: 2.03
DU145
  Euclidean distance: 1.54
FB
  Euclidean distance: 2.15
HEPG2
  Euclidean distance: 2.49
OVCAR4
  Euclidean distance: 1.41

## CCN(CCO)CCCC(C)Nc1ccnc2cc(Cl)ccc12 (centres undefined) [Hydroxychloroquine Sulfate]
786-O
  Euclidean distance: 3.48
A549
  Euclidean distance: 3.08
DU145
  Euclidean distance: 2.6
FB
  Euclidean distance: 5.29
HEPG2
  Euclidean distance: 2.92
OVCAR4
  Euclidean distance: 3.58

## CCCN[C@H]1CCc2nc(N)sc2C1 [Pramipexole 2HCl Monohydrate]
786-O
  Euclidean distance: 0.779
A549
  Euclidean distance: 1.01
DU145
  Euclidean distance: 1.58
FB
  Euclidean distance: 1.08
HEPG2
  Euclidean distance: 0.888
OVCAR4
  Euclidean distance: 1.26

## CCOC(=O)[C@H](CCc1ccccc1)N[C@@H](C)C(=O)N1[C@H](C(=O)O)C[C@@H]2CCC[C@@H]21 [Ramipril]
786-O
  Euclidean distance: 1.25
A549
  Euclidean distance: 0.735
DU145
  Euclidean distance: 0.891
FB
  Euclidean distance: 1.1
HEPG2
  Euclidean distance: 1.89
OVCAR4
  Euclidean distance: 1.21

## CCc1cc(C(N)=O)ccc1-n1nc(C(C)C)c2c(-n3cnc(-c4cnn(C)c4)c3)ccnc21
786-O
  Euclidean distance: 3.26
A549
  Euclidean distance: 3.06
DU145
  Euclidean distance: 3.79
FB
  Euclidean distance: 3.38
HEPG2
  Euclidean distance: 3.38
OVCAR4
  Euclidean distance: 2.86

## O=C(COc1ccc(C(=O)c2ccccc2)cc1)NC1CCN(Cc2ccccc2)CC1 [AdipoRon]
786-O
  Euclidean distance: 0.958
A549
  Euclidean distance: 0.958
DU145
  Euclidean distance: 0.661
FB
  Euclidean distance: 0.817
HEPG2
  Euclidean distance: 1.11
OVCAR4
  Euclidean distance: 0.793

## NC[C@H]1O[C@H](O[C@H]2[C@H](O)[C@@H](O[C@H]3O[C@H](CO)[C@@H](O)[C@H](N)[C@H]3O)[C@H](N)C[C@@H]2N)[C@H](N)C[C@@H]1O [Tobramycin]
786-O
  Euclidean distance: 0.897
A549
  Euclidean distance: 1.31
DU145
  Euclidean distance: 1.34
FB
  Euclidean distance: 0.987
HEPG2
  Euclidean distance: 0.563
OVCAR4
  Euclidean distance: 1.4

## Fc1ccc([C@@H]2CCNC[C@H]2COc2ccc3c(c2)OCO3)cc1 [Paroxetine HCl]
786-O
  Euclidean distance: 1.46
A549
  Euclidean distance: 1.59
DU145
  Euclidean distance: 1.59
FB
  Euclidean distance: 1.93
HEPG2
  Euclidean distance: 2.28
OVCAR4
  Euclidean distance: 1.54

## CCNC(=O)[C@@H]1CCCN1C(=O)[C@H](CCCNC(=N)N)NC(=O)[C@H](CC(C)C)NC(=O)[C@@H](CC(C)C)NC(=O)[C@H](Cc1ccc(O)cc1)NC(=O)[C@H](CO)NC(=O)[C@H](Cc1c[nH]c2ccccc12)NC(=O)[C@H](Cc1c[nH]cn1)NC(=O)[C@@H]1CCC(=O)N1 [Leuprorelin Acetate]
786-O
  Euclidean distance: 1.85
A549
  Euclidean distance: 1
DU145
  Euclidean distance: 1.17
FB
  Euclidean distance: 0.933
HEPG2
  Euclidean distance: 0.582
OVCAR4
  Euclidean distance: 0.958
